Results from PubChem BioAssay (NCATS).
Results filed as inconclusive are left out. Entries that show only a call come without a potency. The source made the active and inactive calls. Unless noted, the call rests on the fitted dose curve; in most records, active means well fitted curve in the direction sought with a large enough effect; inconclusive means small, poorly fitted or top-dose-only effect, or another doubt; inactive means no such curve, though single readings can be large; an effect the other way counts as inactive or inconclusive. Residues, ends and D or L forms follow the SMILES beside them. *: point of attachment. Cbz = O=C(OCc1ccccc1)*

Legend:
[1] = target: Pyruvate kinase (Leishmania mexicana) (UniProt Q27686); experiment: qHTS Validation Assay for Inhibitors of Leishmania Mexicana Pyruvate Kinase (AID 945); further: potency means the concentration at half of the fitted maximal effect
In short: (§1)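 LmPYK E451W 0.2 nM; 0.5 mM PEP, 0.1 mM ADP, 7 mM MgCl2, 50 mM KCl, imidazole pH 7.2, 0.01% Tween 20, 0.05% BSA; 1 h RT; PKLight luminescence; DMSO-normalized.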

[2] = target: Pyruvate kinase PKM (Homo sapiens) (UniProt P14618); experiment: qHTS Assay for Activators of Human Muscle Pyruvate Kinase (AID 954; active means well fitted curve in the direction sought with a large enough effect, not every such curve was filed as active)
In short: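 Screening used highly purified human pyruvate kinase M2 under submaximal activity, with PEP at its Km and ADP below Km. After an hour at room temperature, ATP was read by luciferase luminescence.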

[3] = target: Pyruvate kinase (Leishmania mexicana) (UniProt Q27686); experiment: qHTS Validation Assay for Activators of Leishmania Mexicana Pyruvate Kinase (AID 959)
In short: as §1

[4] = target: Pyruvate kinase PKM (Homo sapiens) (UniProt P14618); experiment: qHTS Assay for Inhibitors of Human Muscle Pyruvate Kinase (AID 958)
In short: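 Purified human PKM2 (0.1 nM) with 0.5 mM PEP (Km) and 0.1 mM ADP in 50 mM imidazole pH 7.2, KCl, MgCl2, 1 h at room temperature; ATP formed read by coupled luciferase luminescence. Normalized to no-enzyme/110 uM thiadiazolimine inhibition; 0.3 nM enzyme column for activation.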

Pyruvate kinase (Leishmania mexicana), sequence (Q27686 2-499 E452W): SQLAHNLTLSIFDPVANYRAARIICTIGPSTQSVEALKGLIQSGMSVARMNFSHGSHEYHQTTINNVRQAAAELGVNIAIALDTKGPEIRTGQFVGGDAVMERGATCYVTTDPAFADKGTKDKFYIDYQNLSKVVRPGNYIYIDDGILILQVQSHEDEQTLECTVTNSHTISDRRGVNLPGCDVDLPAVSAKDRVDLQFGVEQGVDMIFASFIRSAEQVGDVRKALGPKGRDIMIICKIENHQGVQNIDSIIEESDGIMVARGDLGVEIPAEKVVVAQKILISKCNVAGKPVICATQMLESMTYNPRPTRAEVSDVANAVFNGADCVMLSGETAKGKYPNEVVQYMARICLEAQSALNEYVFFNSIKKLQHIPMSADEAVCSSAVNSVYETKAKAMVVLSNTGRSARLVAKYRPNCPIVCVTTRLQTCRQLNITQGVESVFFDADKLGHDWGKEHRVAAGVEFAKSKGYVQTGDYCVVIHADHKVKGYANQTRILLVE
Pyruvate kinase PKM (Homo sapiens), sequence (P14618 whole entry, looked up): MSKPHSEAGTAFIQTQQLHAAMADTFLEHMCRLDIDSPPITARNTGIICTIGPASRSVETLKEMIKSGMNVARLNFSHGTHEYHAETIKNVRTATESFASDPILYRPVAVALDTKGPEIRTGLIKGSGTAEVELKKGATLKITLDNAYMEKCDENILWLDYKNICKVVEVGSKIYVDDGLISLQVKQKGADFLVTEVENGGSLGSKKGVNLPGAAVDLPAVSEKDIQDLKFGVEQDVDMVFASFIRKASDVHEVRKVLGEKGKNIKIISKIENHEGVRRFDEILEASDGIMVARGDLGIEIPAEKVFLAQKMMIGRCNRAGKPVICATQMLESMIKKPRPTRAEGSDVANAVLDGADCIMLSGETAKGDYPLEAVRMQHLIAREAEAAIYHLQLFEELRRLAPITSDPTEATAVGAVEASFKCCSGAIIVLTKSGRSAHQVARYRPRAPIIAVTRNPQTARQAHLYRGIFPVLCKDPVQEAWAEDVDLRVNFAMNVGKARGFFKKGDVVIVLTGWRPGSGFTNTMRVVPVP

Row | Compound | Potency [1] | outcome [2] | Potency [3] | Potency [4]
1 | CCCCCCC/C=C\CCCCCCCCC(=O)O | inactive | inactive |  | 
2 | N#CC(C#N)=C(N)/C(C#N)=C/c1ccc(O)cc1 | inactive | inactive |  | 
3 | CCCCCCN(CCCCCC)C(=O)Cc1c(-c2ccc(F)cc2)[nH]c2ccccc12 | inactive | inactive |  | 
4 | Cc1nc2c(OCc3ccccc3)cccn2c1CC#N | inactive | inactive |  | 
5 | O=C(O)Cc1c[nH]c2ccc(O)cc12 | inactive | inactive |  | 
6 | NC(=O)CNCCC(c1ccccc1)c1ccccc1 | inactive | inactive |  | 
7 | C[C@H](O)C(=O)C1=Nc2c(nc(N)[nH]c2=O)NC1 | inactive | inactive |  | 
8 | NC(=Nc1ccccc1)NC(=O)c1nc(Cl)c(N)nc1N | inactive | inactive |  | 
9 | c1ccc2nc(C3=NCCN3)ccc2c1 | inactive | inactive |  | 
10 | O=S(=O)(c1cccc2c(Cl)cccc12)N1CCCNCC1 | inactive | inactive |  | 
11 | Cc1ccc2c(c1)C(N1CCN(C)CC1)=Nc1cccnc1N2 | inactive | inactive |  | 
12 | Nc1ccc(N2C(=O)c3ccccc3C2=O)c(Cl)c1 | inactive | inactive |  | 
13 | O=[N+]([O-])c1cccc2cn[nH]c12 | inactive | inactive |  | 
14 | CCCc1c(OCCCOc2ccc(OCC(=O)O)cc2)ccc(C(C)=O)c1O | inactive | inactive |  | 
15 | O=c1cc(-c2ccccc2)[nH]c2nc(Cl)ccc12 | inactive | inactive |  | 
16 | Nc1ncnc2c1c(-c1ccc(Oc3ccccc3)cc1)cn2C1CCCC1 | inactive | inactive |  | 
17 | Nn1nnc2ccccc21 | inactive | inactive |  | 
18 | O=C(O)c1cccnc1C(=O)O | inactive | inactive |  | 
19 | Cc1cccc(C(=O)NCN2CCN(c3ccccc3C#N)CC2)c1 | inactive | inactive |  | 
20 | CC(C)Cn1c(=O)n(C)c(=O)c2[nH]cnc21 | inactive | inactive |  | 
21 | O=C(N[C@@H](Cc1ccccc1)C(=O)CCl)OCc1ccccc1 | inactive | inactive |  | 
22 | CCN(CC)CCOC(=O)c1cc(Cl)c(N)cc1OC | inactive | inactive |  | 
23 | Cc1nc(N=Nc2cc(S(=O)(=O)O)c3cc([N+](=O)[O-])cc(S(=O)(=O)O)c3c2)c(COP(=O)(O)O)c(C=O)c1O | inactive | inactive |  | 
24 | COc1ccccc1N1CCN(CCCCNC(=O)c2ccc3ccccc3c2)CC1 | inactive | inactive |  | 
25 | COc1ccc(-c2ccc(N)[n+](CCCC(=O)O)n2)cc1 | inactive | inactive |  | 

Row | Compound | Potency [1] | outcome [2] | Potency [3] | Potency [4]
26 | N=C(N)c1ccc(N)cc1 | inactive | inactive |  | 
27 | Cn1ccnc1 | inactive | inactive |  | 
28 | COC(=O)[C@H](NC(=O)c1cc(-c2ccccc2)nc2ccccc12)c1ccccc1 | inactive | inactive |  | 
29 | N=C(N)c1ccccc1 | inactive | inactive |  | 
30 | Cc1cc2c(cc1Cl)N(C(=O)Nc1ccnc3ccccc13)CC2 | inactive | inactive |  | 
31 | COCc1nc2c([nH]1)c(=O)n(C)c(=O)n2CC(C)C | inactive | inactive |  | 
32 | O=C1NC(=O)c2cc(Nc3ccccc3)c(Nc3ccccc3)cc21 | inactive | inactive |  | 
33 | O=[N+]([O-])c1cccc2c(Br)[nH]nc12 | inactive | inactive |  | 
34 | N[C@@H](CS(=O)O)C(=O)O | inactive | inactive |  | 
35 | O=C(O)/C(=C/c1c(C(=O)O)[nH]c2cc(Cl)cc(Cl)c12)c1ccccc1 | inactive | inactive |  | 
36 | CCn1c(=O)[nH]c2cc(Cl)c(Cl)cc21 | inactive | inactive |  | 
37 | NCCCNCCCCNCCCN | inactive | inactive |  | 
38 | c1ccc2c(c1)CC(N1CCN(c3cccc4c3OCCO4)CC1)C2 | inactive | inactive |  | 
39 | CC[N+](CC)(CC)CC(=O)Nc1c(C)cccc1C | inactive | inactive |  | 
40 | CCC(=O)N1CCN(C(=O)c2ccccc2)CC1 | inactive | inactive |  | 
41 | NCCCCN=C(N)N | inactive | inactive |  | 
42 | CN(C)S(=O)(=O)c1ccc2c(c1)/C(=C/c1cc3c([nH]1)CCCC3)C(=O)N2 | inactive | inactive |  | 
43 | CNc1cc(NS(=O)(=O)c2ccc(N)cc2)nc(NC)n1 | inactive | inactive |  | 
44 | O=C(O)c1cc(=O)cc(C(=O)O)[nH]1 | inactive | inactive |  | 
45 | C=CCn1c(=O)c2c(nc(-c3ccc(S(=O)(=O)O)cc3)n2C)n(C)c1=O | inactive | inactive |  | 
46 | CCCn1c(=O)c2c(ncn2C)n(CCC)c1=O | inactive | inactive |  | 
47 | N[C@H](C(=O)O)c1cc(O)cc(O)c1 | inactive | inactive |  | 
48 | CC[C@@H]1Cc2cc(O)ccc2C2=C1c1ccc(O)cc1C[C@H]2CC | inactive | inactive |  | 
49 | N=C(N)SCCN | inactive | inactive |  | 
50 | O=C(O)/C=C/c1ccc(O)c(O)c1 | inactive | inactive |  | 

Row | Compound | Potency [1] | outcome [2] | Potency [3] | Potency [4]
51 | Cn1cc(C(=O)OCC2CCN(CCNS(C)(=O)=O)CC2)c2ccccc21 | inactive | inactive |  | 
52 | NOCC(=O)O | inactive | inactive |  | 
53 | O=C(OCCN1CCOCC1)C1(c2ccccc2)CCCCC1 | inactive | inactive |  | 
54 | CNCCNS(=O)(=O)c1cccc2cnccc12 | inactive | inactive |  | 
55 | O=C(O)c1ccccc1Nc1ccccc1 | inactive | inactive |  | 
56 | COc1ccc(NC(=O)c2ccc(-c3ccc(-c4noc(C)n4)cc3C)cc2)cc1N1CCN(C)CC1 | inactive | inactive |  | 
57 | CCCn1c(=O)c2[nH]c(C3CCCC3)nc2n(CCC)c1=O | inactive | inactive |  | 
58 | CCCn1c(=O)c2[nH]c(-c3ccc(S(=O)(=O)O)cc3)nc2n(CCC)c1=O | inactive | inactive |  | 
59 | S=C(S)N1CCCC1 | inactive | inactive |  | 
60 | CCCOC(=O)c1c(-c2ccccc2)nc(CC)c(C(=O)SCC)c1CCC | inactive | inactive |  | 
61 | Cc1nc(N=Nc2ccc(C(=O)O)cc2)c(COP(=O)(O)O)c(C=O)c1O | inactive | inactive | 5.01 µM (active) | 
62 | C/C(=C\c1ccc(C(=O)O)cc1)c1ccc2c(c1)C(C)(C)CCC2(C)C | inactive | inactive |  | 
63 | CCSC(=N)N | inactive | inactive |  | 
64 | CC(=O)N[C@@H](Cc1c[nH]c2ccccc12)C(=O)OCc1cc(C(F)(F)F)cc(C(F)(F)F)c1 | inactive | inactive |  | 
65 | CCN1C(=O)C=CC1=O | inactive | inactive |  | 
66 | COc1ccccc1N1CCN(CCCCN2C(=O)c3ccccc3C2=O)CC1 | inactive | inactive |  | 
67 | NS(=O)(=O)c1cccc2c1c([N+](=O)[O-])cc1nc(O)c(O)nc12 | inactive |  |  | inactive
68 | N#C/C(=C\c1ccc(O)c(O)c1)C(=O)NCCCNC(=O)/C(C#N)=C/c1ccc(O)c(O)c1 |  | inactive |  | 
69 | COc1cc(CC(=O)O)ccc1O | inactive | inactive |  | 
70 | COc1cc(/C=C(\C#N)C(=O)c2ccc(O)c(O)c2)cc(I)c1O | inactive | inactive | 15.8 µM (active) | 
71 | O=C(O)c1cc2cc(F)ccc2[nH]1 | inactive | inactive |  | 
72 | CNC(=O)c1cc2c(cn1)[nH]c1ccccc12 |  | inactive | inactive | 
73 | Clc1nccc2c1ccc1ccccc12 | inactive | inactive |  | 
74 | c1ccc(CN2CCC3(CCCc4ccccc43)CC2)cc1 | inactive | inactive |  | 
75 | Nc1ccc(-c2ccc3ccccc3n2)cc1 | 12.6 µM (active) | inactive | inactive | 12.6 µM (active)

Row | Compound | Potency [1] | outcome [2] | Potency [3] | Potency [4]
76 | CCCc1c(-c2ccc(O)cc2)nn(-c2ccc(O)cc2)c1-c1ccc(O)cc1 | inactive | inactive |  | 
77 | Oc1ccc(Cn2cc[nH]c2=S)cc1 | inactive | inactive |  | 
78 | CCN(c1nc(N)c(C(=O)N=C(N)N)nc1Cl)C(C)C | inactive | inactive |  | 
79 | C[C@H](NC(=O)/C(C#N)=C/c1ccc(O)c(O)c1)c1ccccc1 | inactive | inactive |  | 
80 | O=c1[nH]c2cc(Cl)ccc2c(O)c1-c1ccc(Oc2ccccc2)cc1 | inactive | inactive |  | 
81 | COc1ccccc1N1CCN(CCN(C(=O)c2ccc(F)cc2)c2ccccn2)CC1 | inactive | inactive |  | 
82 | Cc1nc(N=Nc2ccc(S(=O)(=O)O)cc2S(=O)(=O)O)c(COP(=O)(O)O)c(C=O)c1O | inactive | inactive | 3.98 µM (active) | 
83 | O=C(O)Cc1ccc(O)c(O)c1 | inactive | inactive |  | 
84 | NC(N)=NC(N)=Nc1ccccc1 | inactive | inactive |  | 
85 | CC(=O)NNC(=O)N1Cc2ccccc2Oc2ccc(Cl)cc21 | inactive | inactive |  | 
86 | CC(C)[C@H](NC(=O)OCc1ccccc1)C(=O)N[C@H](C=O)Cc1ccccc1 (Cbz-Val-Phe-aldehyde) | inactive | inactive |  | 
87 | O=C(O)C1=CC(=C(c2ccc(O)c(C(=O)O)c2)c2ccc(O)c(C(=O)O)c2)C=CC1=O | inactive |  |  | inactive
88 | O=C1Cc2c([nH]c3ccc(Br)cc23)-c2ccccc2N1 |  | inactive | inactive | 
89 | Nc1ccc(-c2nc3ccc(-c4nc5ccc(N)cc5[nH]4)cc3[nH]2)cc1 |  | inactive | inactive | 
90 | N=C(N)c1ccc(OCCCCCOc2ccc(C(=N)N)cc2)cc1 (tested in a mixture with another compound) |  | inactive |  | 
91 | N[C@H](C(=O)O)[C@H](O)C(=O)O | inactive | inactive |  | 
92 | Cc1ccc([N+](=O)[O-])cc1S(=O)(=O)N(C)C | inactive | inactive |  | 
93 | NCCS(=O)O | inactive | inactive |  | 
94 | N#Cc1cc2nc(O)c(O)nc2cc1[N+](=O)[O-] | inactive | inactive | 25.1 µM (active) | 
95 | NCCCCN | inactive | inactive |  | 
96 | N[C@@H](Cc1ccc(O)c(I)c1)C(=O)O | inactive | inactive |  | 
97 | C=CC[C@H](N)C(=O)O | inactive | inactive |  | 
98 | O=c1[nH]ccc2c(O)cccc12 | inactive | inactive |  | 
99 | O=c1ccc2c(OCCCCc3ccccc3)c3ccoc3cc2o1 | inactive | inactive |  | 
